# From PubChem BioAssay (Tox21)
# Values joined by “and” are separate entries in the source; they are usually repeats but may differ in a detail not shown here. Equal entries are not always repeated. Active and inactive are the calls of the source. Entries that show only a call come without a potency. Unless noted, the call rests on the fitted dose curve; in most records, active means well fitted curve in the direction sought with a large enough effect in the repeat runs; inconclusive means weak or mixed curves; inactive means no such curve, though single readings can be large; an effect the other way counts as inactive or inconclusive.
# Key:
# [1] = qHTS assay to identify small molecule antagonists of the glucocorticoid receptor (GR) signaling pathway - cell viability counter screen (AID 720693); further: nearly all actives have a fitted effect of over 55% in size
# [2] = qHTS assay for identifying genotoxic compounds that show differential cytotoxicity against isogenic chicken DT40 cell lines with known DNA damage response pathways - Rev3 mutant cell line (AID 743014); further: nearly all actives have a fitted effect of over 55% in size; further: potency means the concentration at half of the fitted maximal effect
# [3] = qHTS assay to identify small molecule antagonists of the androgen receptor (AR) signaling pathway - cell viability counter screen (AID 743033; further: nearly all actives have a fitted effect of over 45% in size; further: potency means the concentration at half of the fitted maximal effect)
# [4] = qHTS assay to identify small molecule antagonists of the androgen receptor (AR) signaling pathway using the MDA cell line - cell viability counter screen (AID 743041; further: nearly all actives have a fitted effect of over 45% in size)
# How it was run: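 Cytotoxicity counter screen: MDA-kb2 AR-luc cells, compound + R1881, 16 h, 37C, 0% CO2; CellTiter-Fluor added at 15.5 h, fluorescence read after 30 min.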
# [5] = qHTS assay to identify small molecule antagonists of the thyroid receptor (TR) signaling pathway - cell viability counter screen (AID 743064); further: nearly all actives have a fitted effect of over 50% in size; further: potency means the concentration at half of the fitted maximal effect
# How it was run: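 Counter screen for cytotoxicity: compound plus T3 (1 nM final) on GH3.TRE-Luc cells, 23.5 h at 37 °C, then fluorescence viability readout with CellTiter-Fluor.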
# [6] = qHTS assay to identify small molecule antagonists of the thyroid receptor (TR) signaling pathway (AID 743065); further: nearly all actives have a fitted effect of over 55% in size; further: potency means the concentration at half of the fitted maximal effect
# How it was run: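 GH3.TRE-Luc rat pituitary cells (two TREs driving luciferase) were dosed with compound, then stimulated with 1 nM T3 (final) for 23.5 h at 37 C. ONE-Glo luminescence was the read-out, with CellTiter-Fluor fluorescence as the cytotoxicity counter-screen.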
# [7] = system: thyroid hormone receptor (rat, GH3 cells); assay: qHTS assay to identify small molecule agonists of the thyroid receptor (TR) signaling pathway (AID 743066; calls by dose curve)
# [8] = qHTS assay to identify small molecule antagonists of the estrogen receptor alpha (ER-alpha) signaling pathway - cell viability counter screen (AID 743074; calls by dose curve;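 further: HEK293 cells carrying ER-alpha-UAS-bla reporter stimulated with 17beta-estradiol; nearly all actives have a fitted effect of over 45% in size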)
# [9] = biological target: Estrogen receptor (Homo sapiens) (UniProt P03372); assay: qHTS assay to identify small molecule agonists of the estrogen receptor alpha (ER-alpha) signaling pathway (AID 743075; calls by dose curve;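 further: HEK293 GripTite cells with ER-alpha and UAS-driven beta-lactamase reporter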; further: potency means the concentration at half of the fitted maximal effect)
# [10] = biological target: Estrogen receptor (Homo sapiens) (UniProt P03372); assay: qHTS assay to identify small molecule agonists of the estrogen receptor alpha (ER-alpha) signaling pathway using the BG1 cell line (AID 743079); further: nearly all actives have a fitted effect of over 20% in size; further: potency means the concentration at half of the fitted maximal effect
# [11] = qHTS assay to identify small molecule antagonists of the estrogen receptor alpha (ER-alpha) signaling pathway using the BG1 cell line (AID 743080; calls by dose curve;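 further: BG1 cells stimulated with 17beta-estradiol alongside compound; nearly all actives have a fitted effect of over 25% in size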; further: potency means the concentration at half of the fitted maximal effect)
# How it was run: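 Quantitative HTS on the Tox21 10K library: BG1 cells with endogenous ER-alpha and ERE-luciferase reporter, 17beta-estradiol stimulation, 21.5 h compound exposure, luminescence endpoint with parallel fluorescence cytotoxicity counter-read.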
# [12] = qHTS assay to identify small molecule antagonists of the estrogen receptor alpha (ER-alpha) signaling pathway using the BG1 cell line - cell viability counter screen (AID 743081);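 further: compound given together with 17beta-estradiol as the ER stimulus; nearly all actives have a fitted effect of over 45% in size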; further: potency means the concentration at half of the fitted maximal effect
# Aromatase (Homo sapiens) = Aromatase (Homo sapiens) (UniProt P11511); assay: qHTS assay to identify aromatase inhibitors (AID 743083); further: nearly all actives have a fitted effect of over 55% in size; further: potency means the concentration at half of the fitted maximal effect
# [13] = qHTS assay for identifying genotoxic compounds that show differential cytotoxicity against isogenic chicken DT40 cell lines with known DNA damage response pathways - Rad54/Ku70 mutant cell line (AID 743015); further: nearly all actives have a fitted effect of over 60% in size; further: potency means the concentration at half of the fitted maximal effect
# [14] = biological target: Estrogen receptor (Homo sapiens) (UniProt P03372); assay: qHTS assay to identify small molecule antagonists of the estrogen receptor alpha (ER-alpha) signaling pathway (AID 743069; active means well fitted curve in the direction sought with a large enough effect in the signal ratio in the repeat runs, not every such curve was filed as active; inconclusive means weak or mixed curves, or effect the other way; inactive means no such curve, though single readings can be large or run the other way; the % refers to the signal ratio; further: potency means the concentration at half of the fitted maximal effect)
# How it was run: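 Beta-lactamase FRET fluorescence is read after 2 hr at room temperature with LiveBLAzer B/G substrate. Before that, ER-alpha-bla HEK293 cells sit 4 hr after plating, then receive compound plus 17beta-estradiol and incubate 18 hr at 37C.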
# [15] = biological target: Androgen receptor (Homo sapiens) (UniProt P10275); assay: qHTS assay to identify small molecule antagonists of the androgen receptor (AR) signaling pathway (AID 743035; active means well fitted inhibition curve with a large enough effect in the signal ratio in the repeat runs, not every such curve was filed as active; inconclusive means weak or mixed curves, or effect the other way; inactive means no such curve, though single readings can be large or run the other way; the % refers to the signal ratio)
# How it was run: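 Antagonist mode: AR-bla HEK293 cells co-treated with test compounds and agonist R1881 for 16 h at 37C, 5% CO2. Beta-lactamase activity read as FRET fluorescence after 2 h room-temperature substrate loading.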
# [16] = biological target: Androgen receptor (Homo sapiens) (UniProt P10275); assay: qHTS assay to identify small molecule agonists of the androgen receptor (AR) signaling pathway (AID 743036; active means well fitted activation curve with a large enough effect in the signal ratio in the repeat runs, with a control signal flat, not every such curve was filed as active; inconclusive means weak or mixed curves, or effect the other way; inactive means no such curve, though single readings can be large or run the other way; the % refers to the signal ratio)
# How it was run: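 In this Tox21 qHTS, 2,000 HEK293 AR-bla cells per well were incubated with compounds for 16 h at 37C and 5% CO2. Fluorescence intensity was recorded 2 h after adding LiveBLAzer B/G FRET substrate at room temperature.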
# [17] = biological target: Androgen receptor (Homo sapiens) (UniProt P10275); assay: qHTS assay to identify small molecule agonists of the androgen receptor (AR) signaling pathway using the MDA cell line (AID 743040; further: nearly all actives have a fitted effect of over 20% in size)
# How it was run: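 Luciferase read-out, ONE-Glo, 30 min RT. Cells: MDA-kb2 AR-luc, MMTV promoter with AR and GR response elements. Compound exposure 16 h, 37C, 0% CO2, after 5 h pre-incubation. qHTS agonist mode.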
# [18] = biological target: Androgen receptor (Homo sapiens) (UniProt P10275); assay: qHTS assay to identify small molecule antagonists of the androgen receptor (AR) signaling pathway using the MDA cell line (AID 743042; further: nearly all actives have a fitted effect of over 55% in size)
# How it was run: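 MDA-kb2 breast carcinoma cells carrying MMTV-luciferase (AR/GR responsive) were co-treated with compounds and the agonist R1881 for 16 h at 37C. Inhibition read as ONE-Glo luminescence; CellTiter-Fluor fluorescence measured in parallel for cytotoxicity.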
# [19] = qHTS assay for identifying genotoxic compounds that show differential cytotoxicity against isogenic chicken DT40 cell lines with known DNA damage response pathways - wild type cell line (AID 743012); further: nearly all actives have a fitted effect of over 60% in size; further: potency means the concentration at half of the fitted maximal effect
# How it was run: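 Viability by ATP luminescence (CellTiter-Glo, 30 min RT) after 40 h compound treatment at 37 C/5% CO2, using 300 parental DNA repair-proficient DT40 cells per well.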
# Sequence of Aromatase (Homo sapiens) (P11511 whole entry, looked up): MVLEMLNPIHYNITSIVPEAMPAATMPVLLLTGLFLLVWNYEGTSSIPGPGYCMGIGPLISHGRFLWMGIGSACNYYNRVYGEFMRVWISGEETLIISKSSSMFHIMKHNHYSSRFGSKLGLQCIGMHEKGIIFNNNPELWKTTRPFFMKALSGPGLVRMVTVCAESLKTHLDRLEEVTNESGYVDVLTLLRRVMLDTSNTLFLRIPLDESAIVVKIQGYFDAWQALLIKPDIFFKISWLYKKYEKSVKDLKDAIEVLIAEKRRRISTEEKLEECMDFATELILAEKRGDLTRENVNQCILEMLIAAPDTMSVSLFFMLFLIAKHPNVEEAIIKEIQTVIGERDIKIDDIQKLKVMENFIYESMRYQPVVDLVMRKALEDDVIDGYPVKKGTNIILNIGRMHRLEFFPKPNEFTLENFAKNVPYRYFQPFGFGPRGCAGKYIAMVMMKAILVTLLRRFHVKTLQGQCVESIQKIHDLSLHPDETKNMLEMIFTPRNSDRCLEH
# Sequence of Androgen receptor (Homo sapiens) (P10275 whole entry, looked up): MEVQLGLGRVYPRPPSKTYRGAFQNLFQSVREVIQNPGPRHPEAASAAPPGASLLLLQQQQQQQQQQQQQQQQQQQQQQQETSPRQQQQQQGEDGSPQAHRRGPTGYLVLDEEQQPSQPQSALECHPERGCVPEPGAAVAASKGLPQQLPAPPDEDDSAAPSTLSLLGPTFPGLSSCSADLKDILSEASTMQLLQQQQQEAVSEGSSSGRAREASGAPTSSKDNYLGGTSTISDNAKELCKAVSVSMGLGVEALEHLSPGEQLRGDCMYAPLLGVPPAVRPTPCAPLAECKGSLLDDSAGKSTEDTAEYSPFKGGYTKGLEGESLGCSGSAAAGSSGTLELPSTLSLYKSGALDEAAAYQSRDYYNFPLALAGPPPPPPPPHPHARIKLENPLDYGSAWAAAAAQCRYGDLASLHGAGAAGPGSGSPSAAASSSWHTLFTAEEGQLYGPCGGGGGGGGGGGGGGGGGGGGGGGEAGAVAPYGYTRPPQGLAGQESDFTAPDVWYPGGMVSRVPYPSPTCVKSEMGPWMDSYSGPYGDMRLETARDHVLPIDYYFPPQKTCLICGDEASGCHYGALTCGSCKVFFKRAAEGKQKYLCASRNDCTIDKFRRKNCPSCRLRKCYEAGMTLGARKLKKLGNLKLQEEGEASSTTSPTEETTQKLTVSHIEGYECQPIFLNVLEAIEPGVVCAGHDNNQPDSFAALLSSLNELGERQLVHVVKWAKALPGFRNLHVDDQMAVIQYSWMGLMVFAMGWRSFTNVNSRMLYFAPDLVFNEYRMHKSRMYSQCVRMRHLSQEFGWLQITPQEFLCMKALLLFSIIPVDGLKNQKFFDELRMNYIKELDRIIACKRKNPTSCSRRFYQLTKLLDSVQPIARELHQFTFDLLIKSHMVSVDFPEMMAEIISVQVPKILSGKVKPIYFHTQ
# Sequence of Estrogen receptor (Homo sapiens) (P03372 whole entry, looked up): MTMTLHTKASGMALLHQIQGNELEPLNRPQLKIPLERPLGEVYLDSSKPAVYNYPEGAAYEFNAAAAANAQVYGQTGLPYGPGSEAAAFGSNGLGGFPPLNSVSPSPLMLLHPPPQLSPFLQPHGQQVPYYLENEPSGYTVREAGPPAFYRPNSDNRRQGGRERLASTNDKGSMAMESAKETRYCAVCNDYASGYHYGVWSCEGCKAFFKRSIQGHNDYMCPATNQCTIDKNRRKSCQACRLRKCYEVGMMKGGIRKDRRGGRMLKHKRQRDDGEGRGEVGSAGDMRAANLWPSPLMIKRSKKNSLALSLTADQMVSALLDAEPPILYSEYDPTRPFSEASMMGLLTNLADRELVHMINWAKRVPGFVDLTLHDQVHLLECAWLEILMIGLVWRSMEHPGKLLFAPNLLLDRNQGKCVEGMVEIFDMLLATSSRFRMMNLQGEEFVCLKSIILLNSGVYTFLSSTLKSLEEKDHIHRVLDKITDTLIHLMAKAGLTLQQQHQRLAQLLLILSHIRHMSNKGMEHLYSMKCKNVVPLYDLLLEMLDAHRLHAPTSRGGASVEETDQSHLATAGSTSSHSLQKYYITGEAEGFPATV
SMILES,Potency [1],Potency [2],Potency [3],Potency [4],Potency [5],Potency [6],outcome [7],outcome [8],Potency [9],Potency [10],Potency [11],Potency [12],Potency (Aromatase (Homo sapiens)),Potency [13],Potency [14],Potency [15],outcome [16],outcome [17],Potency [18],Potency [19]
O=C(O)c1ccc2c(c1)nc(C(=O)NC1CCN(C3CC3)CC1)n2Cc1cc(-c2ccc(Cl)s2)on1,inactive,inactive,inactive,inactive,inactive,inactive,inactive,inactive,inactive,inactive,inactive,inactive,inactive,–,–,–,–,–,–,–
O=C(Nc1ccc2c(c1)Cc1ccccc1-2)C(F)(F)F,inactive,–,inactive,inactive,inactive,inactive,inactive,inactive,–,–,–,inactive,inactive,54.5 µM (active),–,–,–,–,–,–
CC(Cc1ccccc1)(NC(=O)CN)c1ccccc1 (centres undefined),inactive,inactive,inactive,inactive,–,–,inactive,inactive,inactive,inactive,inactive,inactive,inactive,–,inactive,–,–,–,–,–
CC1(C)[C@@H]2CC[C@]3(C2)[C@@H]1C(=O)CCC3(C)C,inactive,–,inactive,inactive,inactive,inactive,inactive,–,inactive,inactive,–,inactive,–,–,inactive,inactive,inactive,inactive,inactive,–
O=C(N[C@@H](Cc1ccccc1)[C@@H](O)C(=O)N1C[C@@H](O)[C@@H](O)C1)c1cc2cc(Cl)ccc2[nH]1,inactive,–,–,inactive,–,–,inactive,inactive,inactive,–,–,inactive,inactive,–,–,–,–,–,–,–
CCCCCCCCNC,–,inactive,–,inactive,inactive,inactive,inactive,–,–,–,–,inactive,inactive,inactive,–,–,–,–,–,inactive
C[C@]12CCC(=O)C=C1[C@@H]1C[C@@H]1[C@H]1[C@@H]3[C@@H]4C[C@@H]4[C@@]4(CCC(=O)O4)[C@@]3(C)CC[C@@H]12,–,11.9 µM (active),inactive,inactive,–,21.1 µM (active),inactive,inactive,–,–,–,inactive,inactive,–,–,–,–,–,–,9.44 µM (active)
CO[C@@H]1COCC[C@@H]1N[C@@H]1CC[C@@](C(=O)N2CCc3ncc(C(F)(F)F)cc3C2)(C(C)C)C1,inactive,–,–,inactive,inactive,–,–,inactive,–,–,–,inactive,inactive,–,–,–,–,–,–,–
CC(C)C[C@H](NC(=O)[C@H](Cc1ccccc1)NC(=O)c1cnccn1)B(O)O,–,13.3 nM (active) and 9.4 nM (active),0.0076 µM (active),–,18.8 nM (active) and 11.9 nM (active),23.7 nM (active) and 16.8 nM (active),–,inactive,–,–,66.8 nM (active) and 53.1 nM (active),1.06 µM (active) and 668 nM (active),21.1 nM (active) and 15 nM (active),11.9 nM (active) and 10.6 nM (active),0.0674 µM [inconclusive] (active),–,–,–,–,13.3 nM (active) and 11.9 nM (active)
C[C@H](CN1CCCC1)C(=O)c1ccc(C(F)(F)F)cc1,–,10.6 µM (active),inactive,inactive,inactive,26.6 µM (active),inactive,inactive,–,–,–,–,inactive,8.41 µM (active),–,–,–,–,–,6.68 µM (active)
O=C(O)c1ccccc1[N+](=O)[O-],–,inactive,inactive,inactive,inactive,–,inactive,inactive,–,–,–,inactive,inactive,inactive,–,–,–,–,–,inactive
CCOc1cc(OCC)c(C(C)=O)cc1OCC,inactive,60 µM (active),–,inactive,19 µM (active),inactive,inactive,inactive,inactive,–,inactive,–,26.8 µM (active),–,–,inactive,inactive,inactive,inactive,–
Oc1ccc(Oc2ccccc2)cc1,–,23.1 µM (active),inactive,inactive,41 µM (active),20.6 µM (active),inactive,inactive,0.0736 µM [inconclusive] (active),7.3 µM (active),–,inactive,–,36.6 µM (active),inactive,–,–,–,–,20.6 µM (active)
CC(C)=CCC/C(C)=C/C=N/O,inactive,–,inactive,inactive,inactive,–,inactive,inactive,inactive,inactive,–,inactive,inactive,–,inactive,–,–,–,–,–
S=c1[nH][nH]c(=S)s1,inactive,inactive,–,inactive,inactive,inactive,inactive,inactive,inactive,inactive,inactive,inactive,inactive,–,inactive,–,–,–,–,–
CNc1ccccc1,–,inactive,inactive,inactive,inactive,inactive,inactive,inactive,inactive,inactive,–,inactive,inactive,inactive,inactive,–,–,–,–,inactive
Clc1ccccc1-c1nc(-c2ccncc2)no1,inactive,inactive,inactive,inactive,–,inactive,inactive,inactive,–,–,–,inactive,inactive,–,–,–,–,–,–,–
Cc1c(Cl)cccc1Nc1ccccc1C(=O)O,inactive,inactive,–,inactive,–,13.3 µM (active),–,inactive,inactive,inactive,–,inactive,inactive,–,–,–,–,–,–,–
N#Cc1ccc(CC(=O)c2cccc(C(F)(F)F)c2)cc1,inactive,–,inactive,inactive,inactive,inactive,inactive,inactive,–,–,–,inactive,inactive,–,–,–,–,–,–,–
N#C[C@@H]1CC(F)(F)CN1C(=O)CNC1CC2CCC(C1)N2c1ncccn1 (some centres undefined),inactive,–,inactive,inactive,inactive,–,–,inactive,inactive,inactive,–,inactive,inactive,–,inactive,inactive,inactive,inactive,inactive,–
O=Cc1ccc([N+](=O)[O-])cc1,inactive,–,inactive,inactive,inactive,inactive,inactive,inactive,inactive,30.8 µM (active),inactive,inactive,inactive,48.9 µM (active),inactive,–,–,–,–,–
O=C(OCCOCCOCCOC(=O)c1ccccc1)c1ccccc1,inactive,–,inactive,inactive,inactive,–,inactive,inactive,inactive,inactive,–,inactive,inactive,–,inactive,–,–,–,–,–
O=c1[nH]nc(-c2ccc([N+](=O)[O-])o2)o1,inactive,19.3 µM (active),–,–,–,–,inactive,inactive,inactive,inactive,inactive,–,inactive,–,–,–,–,–,–,–
NCCOCCOCCN,–,24.3 µM (active),–,–,inactive,–,inactive,inactive,–,–,–,inactive,inactive,24.3 µM (active),–,–,–,inactive,–,24.3 µM (active)
